# Only some compounds are listed: those with a hit (about 16% of all), similar ones and a draw of the others.
# DT40 TDP1 CPT – qHTS for Inhibitors of human tyrosyl-DNA phosphodiesterase 1 (TDP1): qHTS in cells in presence of CPT; chicken DT40 Tdp1-/-;hTDP1 cells + 20 nM CPT, ATP luminescence, 48 h; Potency, µM (highest dose often 46.2 µM), usual class: inhibitors; 420,000 tested, 12% active; AID 686979, 2013; further: nearly all actives have a fitted effect of over 55% in size
#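 Chicken DT40 Tdp1-/- cells complemented with human TDP1, 400 cells/well, exposed to compounds plus 20 nM camptothecin for at least 48 h at 37 C; viability read as ATP content by CellTiter-Glo luminescence.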
# miR-21 act – qHTS Assay for Modulators of miRNAs and/orActivators of miR-21 | HeLa miR-21 FLuc reporter, luciferase, 48 h | Potency, µM (top dose mostly 38.3 µM), actives largely listed as activators | 340,000 tested, under 10 active | AID 2288, 2010;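 further: miR-21 action dims this reporter so a rising signal means less miR-21 action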
#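 Compounds were titrated across several concentrations (up to approximately 40 uM) and incubated 48 hours with HeLa miR-21-FLuc reporter cells (miR-21 target sequence downstream of FLuc, endogenous miR-21). Readout was firefly luciferase luminescence after lytic detection reagent.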
# uPA generation – qHTS for Inhibitors of Cell Surface uPA Generation | cell surface uPA generation assay, qHTS | Potency, µM (series often up to 38.3 µM), actives largely listed as inhibitors | 330,000 tested, 0.31% active | AID 540303, 2011; active means well fitted inhibition curve with a large enough effect; inconclusive means small, poorly fitted or top-dose-only effect; inactive means no such curve, though single readings can be large or run the other way; tested in mouse RAW 264.7 cells; further: nearly all actives have a fitted effect of over 55% in size
# DT40 TDP1 no CPT – qHTS for Inhibitors of human tyrosyl-DNA phosphodiesterase 1 (TDP1): qHTS in cells in absence of CPT | DT40 Tdp1-/- hTDP1 cells, no CPT, ATP luminescence, 48 h | Potency, µM (highest dose often 46.2 µM), usual class: inhibitors | 420,000 tested, 15% active | AID 686978, 2013; further: nearly all actives have a fitted effect of over 55% in size
#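 Growth of hTDP1-complemented DT40 Tdp1-knockout cells is measured by ATP luminescence after at least 48 hr compound exposure at 37 °C, with DMSO substituting for the 20 nM CPT used in the parallel screen.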
# TDP1 block – qHTS Assay for Inhibitors of Tyrosyl-DNA Phosphodiesterase (TDP1); Tyrosyl-DNA phosphodiesterase 1 (Homo sapiens), Q9NUW8; recombinant TDP1, AlphaScreen DNA substrate cleavage; Potency, µM (doses to about 130 µM), actives largely listed as inhibitors; 350,000 tested, 0.28% active; further: nearly all actives have a fitted effect of over 40% in size
# Target sequence (Q9NUW8 whole entry, looked up): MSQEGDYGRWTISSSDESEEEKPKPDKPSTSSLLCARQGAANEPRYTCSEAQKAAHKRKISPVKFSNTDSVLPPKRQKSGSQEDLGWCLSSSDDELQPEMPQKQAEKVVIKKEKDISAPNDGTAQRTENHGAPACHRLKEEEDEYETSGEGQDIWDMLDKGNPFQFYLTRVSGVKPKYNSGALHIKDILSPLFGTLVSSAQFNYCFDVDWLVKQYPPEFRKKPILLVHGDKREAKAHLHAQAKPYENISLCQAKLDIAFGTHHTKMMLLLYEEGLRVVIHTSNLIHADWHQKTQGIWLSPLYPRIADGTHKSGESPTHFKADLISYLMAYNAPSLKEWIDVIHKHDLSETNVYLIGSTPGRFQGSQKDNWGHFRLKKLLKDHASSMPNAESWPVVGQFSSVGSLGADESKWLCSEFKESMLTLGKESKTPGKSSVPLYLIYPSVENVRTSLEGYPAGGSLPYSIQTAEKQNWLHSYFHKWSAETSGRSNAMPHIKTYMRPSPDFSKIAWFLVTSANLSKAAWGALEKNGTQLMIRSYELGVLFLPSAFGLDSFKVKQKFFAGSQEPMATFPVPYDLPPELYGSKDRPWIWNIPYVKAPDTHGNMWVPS
#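 Compounds were preincubated with Tdp1 (1 nM final) for 15 min at room temperature before substrate (15 nM final) started a 5 min reaction; beads (10 ug/ml final) were then added for 10 min before AlphaScreen detection.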
# Hits are given with their value; 0 = inactive; ? = inconclusive; - = not tested or not shown; [ ] = another dose, or the depositor's remark. Unless noted, the call rests on the fitted dose curve; in most records, active means well fitted curve in the direction sought with a large enough effect; inconclusive means small, poorly fitted or top-dose-only effect, or another doubt; inactive means no such curve, though single readings can be large; an effect the other way counts as inactive or inconclusive.
SMILES,DT40 TDP1 CPT,miR-21 act,uPA generation,DT40 TDP1 no CPT,TDP1 block
CC(=O)COc1ccc2oc(=O)cc(-c3cc4ccccc4o3)c2c1,?,0,0,?,0
CCOC(=O)c1c(N)sc2c(OCC)c(Br)ccc12,?,0,0,?,0
CC(C)c1ccc(C(=O)CSc2n[nH]c(-c3ccncc3)n2)cc1,0,0,0,?,0
COc1ccc(Cn2c(CO)cnc2SCc2ccc(F)cc2)cc1,?,0,-,18µM,0
CCc1ccccc1Nc1nn2c(=O)c3ccc(C(=O)NCCc4ccccc4)cc3nc2s1,10µM,0,-,23µM,0
Cc1cc(C)c(S(=O)(=O)N2CCN(c3ccccc3)CC2)c(C)c1,?,0,0,?,-
COC(=O)c1ccc(Cn2c(SCc3ccccc3)nc3ccncc32)cc1,?,0,-,20.6µM,0
CCOC(=O)C1CCN(C(=O)c2ccc(NC(=O)c3nsc4ccccc34)cc2)CC1,21µM,0,-,?,0
CC(=O)NC1C(OCc2cccc(Br)c2)OC(COC(C)=O)C(OC(C)=O)C1OC(C)=O (stereo not drawn),0,0,0,0,0
C/C(=N\NC(=O)C(C)Sc1ccccc1)C(C)(C)C (stereo not drawn),0,0,0,0,0
Cc1nc(-c2cccc(NC(=O)c3ccc(-n4cccn4)cc3)c2)cs1,15µM,-,0,10µM,0
CC(=O)Nc1ccccc1C(=O)C(=O)O,0[9.04 µM],0,0,0[9.04 µM],0
CCc1nc(SCC(=O)N2CCN(C(=O)c3ccco3)CC2)c2c3c(sc2n1)CCCC3,?,0,0,13µM,0
CCCCCN(CCCCC)c1ccc(/C=C/c2ccnc3ccccc23)cc1,?,-,-,12.6µM,-
COc1cc(C(=O)N2CCN(C(=O)Cc3ccccc3)CC2)cc(OC)c1OC,0,0,0,0,0
Cc1ccc(NC(=O)CSCC(=O)N(C)CC(=O)Nc2c(C)cccc2C)cc1,0,-,-,0,-
O=c1[nH]c2cc3ccccc3cc2nc1C(F)(F)F,0,0,0,0,0
CSc1nc(N)nc(SCC(=O)C(C)(C)C)c1C#N,?,0,0,23µM,0
COc1ncc2nc(-c3ccc(F)cc3)c(=O)n(C[C@H]3CCCO3)c2n1,0,-,-,0,-
COc1cc(/C=C/C(=O)O)cc(OC)c1O,0,-,0,0,-
CCN(CC(=O)Nc1cc(Cl)ccc1C)C(=O)c1cc(S(=O)(=O)N2CCCCCC2)ccc1OC,?,-,0,18.4µM,0
CCC(C)Sc1c(C(C)C)cnc2c1c(=O)n(C)c(=O)n2C (stereo not drawn),23µM,0,-,13µM,0
COc1ccc(Cc2c(C3CCCCC3)nc3c(Cl)cc(C(F)(F)F)cn23)c(C)c1,18.4µM,-,-,?,-
CN(C)c1ccc(-c2nc3ccccn3c2Nc2ccc3c(c2)OCCO3)cc1,21µM,0,-,?,0
CCOC(=O)c1c(N=CN(C)C)c2cc([N+](=O)[O-])cnc2n1C,?,0,0,0,0
SMILES,DT40 TDP1 CPT,miR-21 act,uPA generation,DT40 TDP1 no CPT,TDP1 block
CC(=O)c1ccc(NC(=O)C(C)N2CCN(C/C=C/c3ccccc3)CC2)cc1 (stereo not drawn),0,0,0,?,0
COc1ccc(OC)c(CCNC(=O)CCCn2c(=O)c3cccn3c3ccccc32)c1,18µM,0,-,21µM,0
COC(=O)c1ccc(Cl)cc1NC(=O)N1CC=C(c2c[nH]c3ccccc23)CC1,15µM,0,-,?,0
CC(=O)c1c(C)oc2ccc(N(C(=O)Oc3ccccc3)S(=O)(=O)c3ccc(C(C)(C)C)cc3)cc12,5.17µM,0,-,9.2µM,0[12.3 µM]
CN1CCN(c2ccc(-c3cccc(NC(=O)COc4ccc(Cl)cc4)c3)nn2)CC1,?,-,0,?,-
Cc1ccc(Cl)cc1Nc1nn2c(=O)c3ccc(C(=O)NCc4ccc(F)cc4)cc3nc2s1,2.1µM,0,-,4.6µM,0
CC1CCN(CCOCCOc2ccccc2-c2ccccc2)CC1,23µM,0,0,?,0
CC(=O)Nc1cccc(NC(=O)CSc2cn(CC(=O)N3CCCCCC3)c3ccccc23)c1,18µM,0,-,?,0
COc1ccccc1NC(=O)N1CCC(C(=O)c2ccc(Cl)cc2)CC1,?,0,0,?,0
CC(NC(=O)c1ccccc1[N+](=O)[O-])C1CC2CCC1C2 (stereo not drawn),0,0,0,0,-
O=C1C(Cc2ccccc2)Nc2ncnc(N3CCN(c4ccccc4)CC3)c2N1Cc1ccc(Cl)cc1 (stereo not drawn),?,-,0,18µM,-
O=C1c2cccc3cccc(c23)C(=O)N1CCN1CCN(CC(O)COCc2ccc(Cl)cc2)CC1 (stereo not drawn),8.2µM,0,0,14.6µM,0
COc1cc(C(=O)/C=C/c2cccnc2)c([N+](=O)[O-])cc1OC,5.17µM,-,8.91µM,5.8µM,0
CC(C)NC(=O)N(C)C[C@H]1Oc2ccc(NS(=O)(=O)c3cccs3)cc2C(=O)N([C@H](C)CO)C[C@@H]1C,0,-,0,0,0
O=C(c1ccc2c(c1)N(Cc1ccccc1F)C(=O)c1ccccc1S2(=O)=O)N1CCCC1,?,0,0,23µM,0
Cc1sc2ncn(CC(=O)NCCCOC(C)C)c(=O)c2c1S(=O)(=O)N1CCN(c2ncccn2)CC1,0,0,0,0,0
CCCCOc1ccc(N(CC(=O)NC2CCCCC2)C(=O)c2snc(C(N)=O)c2N)cc1,?,0,-,16µM,0
O=c1[nH]c(-c2ccccn2)nc2ccccc12,29µM,0,0,16µM,0
CCC(=O)N1CCc2cc(S(=O)(=O)CCC(=O)N3CCN(c4ccc(Cl)cc4)CC3)ccc21,8.2µM,0,?,4.1µM,0
C1CCc2c(nc3nnnn3c2N2CCOCC2)C1,0,0,0,0,0
Cc1cc(C)n(CC(=O)N/N=C/c2cc([N+](=O)[O-])ccc2O)n1,21µM,0,0,15µM,0
O=C(c1ccco1)N1CCC(c2nc(-c3ccccc3Cl)no2)CC1,?,0,-,0,0
CC(C)(C)c1cc(CN2CCCC(O)C2)c(O)c(C(C)(C)C)c1 (stereo not drawn),?,0,-,?,0
CC(C)(C)c1ccc(NC(=O)c2cc(C3CCCN(C(=O)CCc4ccccc4)C3)on2)cc1 (stereo not drawn),8.2µM,-,-,12µM,-
CCc1cccc(NC(=O)CSc2nc(C)cs2)c1,0,-,-,0,-
SMILES,DT40 TDP1 CPT,miR-21 act,uPA generation,DT40 TDP1 no CPT,TDP1 block
OCCNCc1cccc2ccccc12,0,0,0,0,0
CC[C@H](C)[C@@H]1O[C@]2(CC[C@@H]1C)C[C@H]1C[C@H](CC=C(C)[C@@H](O[C@@H]3C[C@H](OC)[C@H](O[C@@H]4C[C@H](OC)[C@H](O)[C@H](C)O4)[C@H](C)O3)[C@@H](C)C=CC=C3CO[C@@H]4[C@@H](O)C(C)=C[C@@H](C(=O)O1)[C@]34O)O2,-,-,-,-,0
O=C(O)COc1ccc(NC(=O)c2ccc3c(c2)C(=O)N(C2CCCCC2)C3=O)cc1,0,0,0,0,0
CC(C)N(C(C)C)S(=O)(=O)c1ccc(N2CCc3ccccc3C2)nc1,?,?,0,?,0
CC1CCCC(NC(=O)c2cccc(S(=O)(=O)N3CCCCC3)c2)C1C (stereo not drawn),21µM,0,0,?,0
COc1ccc(C(=O)N2CCN(c3ccc(C)cc3)CC2)cc1OC,?,0,0,?,0
CCCCCC(=O)N1CC2(CC)CN(C(=O)CCCCC)CC(CC)(C1)C2=O,16µM,0,0,?,0

# Source: PubChem
